Screens: PubChem, Sanford-Burnham Center for Chemical Genomics
Sampled rows, rich in hits. Any-hit rate of the full collection: about 1.5%.
GC-B act: human GC-B receptor activators, primary screen, HEK293 GC-B cells, cGMP TR-FRET, EC30 CNP. Atrial natriuretic peptide receptor 2 (Homo sapiens), P20594. 0% at EC30 CNP, 100% saturating CNP. activation, % at 10 µM. actives 0.11% (n = 370,000);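 active = activation at 10 µM reaching about 35% in either raw or pattern-adjusted values, limit read from the data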
NadD inh: inhibitors of S. aureus NadD, primary screen, biochemical, colorimetric, uHTS; inhibition, % at 20 µM; actives 0.78% (n = 360,000); AID 602399, 2012; purified NadD enzyme, colorimetric absorbance read-out; in the data active = inhibition above about 26%
Neddylation inh: inhibitors of cullin neddylation, primary screen, biochemical, TR-FRET, uHTS, NAE and Ubc12; actives 0.58% (n = 360,000); NEDD8-conjugating enzyme Ubc12 (Homo sapiens) + NEDD8-activating enzyme E1 regulatory …; inhibition, % at 25 µM; in the data active = inhibition above about 36%
NPR1 activator: GC-A stimulated cGMP production enhancers – HEK293 GC-A cells, cGMP TR-FRET, EC30 ANP, primary screen; activation, % at 10 µM; actives 0.14% (n = 370,000); 0% at EC30 ANP, 100% saturating ANP; Atrial natriuretic peptide receptor 1 (Homo sapiens), P16066; in the data active = activation above about 40%
Target sequence (P16066 whole entry, looked up): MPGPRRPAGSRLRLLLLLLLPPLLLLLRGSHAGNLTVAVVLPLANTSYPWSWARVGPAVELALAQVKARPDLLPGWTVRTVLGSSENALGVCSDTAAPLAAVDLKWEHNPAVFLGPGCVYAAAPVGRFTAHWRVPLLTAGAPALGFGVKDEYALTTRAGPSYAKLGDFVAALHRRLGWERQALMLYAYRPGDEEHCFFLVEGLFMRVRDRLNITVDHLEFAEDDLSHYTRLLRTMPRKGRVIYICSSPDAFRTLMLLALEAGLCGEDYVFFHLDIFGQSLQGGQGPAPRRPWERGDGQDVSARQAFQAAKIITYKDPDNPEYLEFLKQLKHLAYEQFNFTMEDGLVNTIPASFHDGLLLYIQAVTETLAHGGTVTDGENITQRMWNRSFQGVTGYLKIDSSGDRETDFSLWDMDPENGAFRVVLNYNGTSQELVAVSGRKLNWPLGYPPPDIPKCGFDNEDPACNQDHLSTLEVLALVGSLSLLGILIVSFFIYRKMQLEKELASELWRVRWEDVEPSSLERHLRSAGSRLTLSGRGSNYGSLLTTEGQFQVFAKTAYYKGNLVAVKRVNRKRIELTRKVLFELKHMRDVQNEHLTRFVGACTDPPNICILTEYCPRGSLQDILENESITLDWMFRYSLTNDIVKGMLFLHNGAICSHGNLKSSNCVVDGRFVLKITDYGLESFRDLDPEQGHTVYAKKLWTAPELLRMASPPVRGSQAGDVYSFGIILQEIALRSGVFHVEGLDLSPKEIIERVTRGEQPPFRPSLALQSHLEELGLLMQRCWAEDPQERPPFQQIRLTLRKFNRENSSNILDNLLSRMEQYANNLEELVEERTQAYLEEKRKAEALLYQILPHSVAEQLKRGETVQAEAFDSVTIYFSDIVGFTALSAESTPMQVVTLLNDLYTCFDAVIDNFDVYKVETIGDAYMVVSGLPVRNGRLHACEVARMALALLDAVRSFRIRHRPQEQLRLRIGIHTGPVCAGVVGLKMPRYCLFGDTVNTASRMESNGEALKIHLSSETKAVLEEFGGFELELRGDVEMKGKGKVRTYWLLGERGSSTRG
NadD conf: inhibitors of S. aureus NadD, confirmation, biochemical, colorimetric, single concentration | shares compounds with NadD inh | purified S. aureus NadD, colorimetric enzyme assay | inhibition, % at 20 µM | actives 13% (n = 2,000) | AID 624309, 2012; in the data active = inhibition mostly above about 42%, no sharp cut-off; inactive = mostly below about 42%
Numbers without * were called inactive.

COc1cccc(/C=N/NC(=O)c2cc3c(OC)c(OC)ccc3[nH]2)c1OC was read as GC-B act -6, NadD inh 2, Neddylation inh 32 and NPR1 activator -3.
For COc1ccc(C(=O)N2CCC[C@@H]2C(=O)N2CCC[C@@H]2C(=O)NCc2ccccc2)cc1F the results were GC-B act -2 and NPR1 activator 1.
For C#CCNC(=O)C[C@H]1C[C@@]2(C(=O)OC)C(=C[C@H](C(C)C)O[C@@H]2C2CC2)N(CCC2=CCCCC2)C1=O the results were GC-B act -7 and NPR1 activator -2.
For COc1ccc(-c2nnc(SCC(=O)Nc3sc4c(c3C#N)CCCC4)n2-c2ccccc2)cc1 the results were GC-B act 3, NadD inh 41*, Neddylation inh 1, NPR1 activator -5 and NadD conf 5.
Screening Cc1cccc(N2CCN(C(=O)c3ccc4nc(-c5ccco5)c(-c5ccco5)nc4c3)CC2C)c1 (configuration not stated) returned GC-B act -5, NadD inh 42*, Neddylation inh 19, NPR1 activator -1 and NadD conf 8.
Screening Cc1ccccc1N=Nc1c(N)[nH]n(-c2ccccc2)c1=O returned GC-B act -11 and NPR1 activator -3.
Screening COc1cc2c(cc1NC(=O)c1cc(-c3ccncc3)nc3ccccc13)oc1ccccc12 returned GC-B act -4, NadD inh 48*, Neddylation inh 26, NPR1 activator 0 and NadD conf 5.
For NC(=O)/C(=N\OC(=O)c1ccco1)c1nc(-c2ccc(Br)cc2)cs1 the results were GC-B act -6, NadD inh 30*, Neddylation inh -32, NPR1 activator 4 and NadD conf 49*.
c1ccc2cc(-c3cc4ccccn4c3)ccc2c1 was read as GC-B act -3, NadD inh 35*, Neddylation inh 17, NPR1 activator 1 and NadD conf 16.
`CC(C)C[C@@H](CN1CCCC1CN1C(=S)NC[C@@H]1Cc1ccc(O)cc1)N1C[C@H](Cc2ccc(O)cc2)N(CCc2ccccc2)C1=S` (some centres not stated) gave GC-B act 2, NadD inh 42*, Neddylation inh 12, NPR1 activator -3 and NadD conf 38.
`CC(=O)Nc1cccc(-c2cc(NC(C)=O)c3ncc(-c4cccc(C(C)=O)c4)n3c2)c1` gave GC-B act 12, NadD inh -8, Neddylation inh -5 and NPR1 activator 4.
`COc1ccccc1C(=O)NCC(=O)NCc1cc(=O)n(C)c(=O)n1C` gave GC-B act 0, NadD inh 62*, Neddylation inh -3, NPR1 activator -1 and NadD conf -3.
For COc1ccc(C(=O)NCCCn2ccnc2)cc1 the results were GC-B act 2, NadD inh -1, Neddylation inh 0 and NPR1 activator 2.
For COc1ccc(CN2C(=O)c3ccnn3CC2(C)c2nnnn2-c2c(C)cccc2C)cc1 (configuration not stated) the results were GC-B act 0 and NPR1 activator 2.
For O=C(O)COc1ccc(/C=N/NC(=O)c2ccc(-c3csc(Nc4ccc(Cl)cc4)n3)cc2)cc1 the results were GC-B act -2, NadD inh 71*, NPR1 activator -37 and NadD conf 9.
Screening O=C(N[C@@H]1CC[C@H]2SC[C@H](C(=O)O)N2C1=O)OCC1c2ccccc2-c2ccccc21 returned GC-B act 1 and NPR1 activator 4.
N#C/C(=C\Nc1ccc2cn[nH]c2c1)c1nc(-c2ccccc2)cs1 was read as GC-B act 3, NadD inh 35*, Neddylation inh 11, NPR1 activator 3 and NadD conf 1.
COc1cc(/C=N\NC(=O)C2COc3ccccc3O2)cc(OC)c1O (configuration not stated) was read as GC-B act -2, NadD inh -3, Neddylation inh 11 and NPR1 activator 2.
